Where “and” joins values, the source holds several entries; their conditions need not be identical. Identical values can stand only once. Records with an inconclusive call do not appear. The source holds several records for some structures; these can differ, active in one and inactive in another. Calls of active or inactive are those of the source. Unless noted, calls follow the shape of the dose curve; as a rule, active = well fitted curve in the direction sought with a large enough effect in the repeat runs; inconclusive = weak or mixed curves; inactive = no such curve, though single readings can be large; an effect the other way counts as inactive or inconclusive.

Assay [1] is described as follows: qHTS assay to identify small molecule antagonists of the thyroid receptor (TR) signaling pathway - cell viability counter screen (AID 743064). Also: nearly all actives have a fitted effect of over 50% in size. The method in brief:
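In rat pituitary GH3.TRE-Luc reporter cells co-exposed to compound and 1 nM T3 for 23.5 h, cytotoxicity was assessed with CellTiter-Fluor in the same wells, read by fluorescence.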
(In general: Quantitative high-throughput screening tests each substance at several concentrations.)

The nature of assay [2]: qHTS assay to identify small molecule antagonists of the thyroid receptor (TR) signaling pathway (AID 743065). Also: series mostly up to about 70 µM; nearly all actives have a fitted effect of over 55% in size. The method in brief:
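GH3.TRE-Luc rat pituitary cells (two TREs driving luciferase) were dosed with compound, then stimulated with 1 nM T3 (final) for 23.5 h at 37 C. ONE-Glo luminescence was the read-out, with CellTiter-Fluor fluorescence as the cytotoxicity counter-screen.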

The test system of assay [3] is thyroid hormone receptor (rat, GH3 cells). Briefly: qHTS assay to identify small molecule agonists of the thyroid receptor (TR) signaling pathway (AID 743066; calls by dose curve).
For assay [4], the target named is Estrogen receptor (Homo sapiens) (UniProt P03372). The assay can be described thus: qHTS assay to identify small molecule antagonists of the estrogen receptor alpha (ER-alpha) signaling pathway (AID 743069; active = well fitted curve in the direction sought with a large enough effect in the signal ratio in the repeat runs, not every such curve was filed as active; the % refers to the signal ratio). Put shortly:
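In this cell-based reporter format, GripTite HEK293 cells harbouring ER-alpha-UAS-bla were grown overnight with 2% charcoal-stripped FBS, dosed with DMSO-dissolved compounds, then challenged with 17beta-estradiol. After 18 hr at 37C, beta-lactamase activity was detected by FRET fluorescence.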

A short description of assay [5]: qHTS assay to identify small molecule antagonists of the estrogen receptor alpha (ER-alpha) signaling pathway - cell viability counter screen (AID 743074; calls by dose curve; also: nearly all actives have a fitted effect of over 45% in size).
Assay [6] deals with Estrogen receptor (Homo sapiens) (UniProt P03372). The assay can be described thus: qHTS assay to identify small molecule agonists of the estrogen receptor alpha (ER-alpha) signaling pathway (AID 743075; calls by dose curve).
Assay [7] has the same target. The assay can be described thus: qHTS assay to identify small molecule agonists of the estrogen receptor alpha (ER-alpha) signaling pathway using the BG1 cell line (AID 743079). Also: nearly all actives have a fitted effect of over 20% in size. Also: potency is read from the fitted curve at half-maximal effect.
A short description of assay [8]: qHTS assay to identify small molecule antagonists of the estrogen receptor alpha (ER-alpha) signaling pathway using the BG1 cell line (AID 743080; calls by dose curve;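 also: BG1 cells stimulated with 17beta-estradiol alongside compound; series mostly up to about 70 µM; nearly all actives have a fitted effect of over 25% in size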). The method in brief:
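BG1-Luc-4E2 cells (endogenous full-length ER-alpha, 4xERE luciferase) hormone-starved 5 days in charcoal-stripped FBS, plated 4,000/well for 24 h, then compound plus 17beta-estradiol for 21.5 h at 37 C; ONE-Glo luminescence read.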

A short description of assay [9]: qHTS assay to identify small molecule antagonists of the estrogen receptor alpha (ER-alpha) signaling pathway using the BG1 cell line - cell viability counter screen (AID 743081).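 Also: compound given together with 17beta-estradiol as the ER stimulus; series mostly up to about 70 µM; nearly all actives have a fitted effect of over 45% in size.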
The target of the next assay is Aromatase (Homo sapiens) (UniProt P11511). The assay can be described thus: qHTS assay to identify aromatase inhibitors (AID 743083). Also: series mostly up to about 70 µM; nearly all actives have a fitted effect of over 55% in size.
Assay [10] can be described thus: qHTS assay to identify aromatase inhibitors - cell viability counter screen (AID 743084).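 Also: cells stimulated with testosterone during compound exposure; nearly all actives have a fitted effect of over 55% in size.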
The target in assay [11] is Aryl hydrocarbon receptor (Homo sapiens) (UniProt P35869). Briefly: qHTS assay to identify small molecule that activate the aryl hydrocarbon receptor (AhR) signaling pathway (AID 743085).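 Also: HG2L7.5c1 human HepG2 liver cells with stably integrated DRE-driven firefly reporter; series mostly up to about 70 µM; nearly all actives have a fitted effect of over 15% in size.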 The method in brief: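 AhR agonist activity is inferred from enhanced light output of a DRE-controlled firefly luciferase reporter in HepG2 cells, measured with ONE-Glo following 24 h treatment at 37C.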

Assay [12] in a line: qHTS assay to identify small molecule that activate the aryl hydrocarbon receptor (AhR) signaling pathway - cell viability counter screen (AID 743086).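 Also: HepG2 liver cells carrying the AhR DRE luciferase reporter; series mostly up to about 70 µM; nearly all actives have a fitted effect of over 45% in size.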 The method in brief: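 HepG2-AhR-luc (HG2L7.5c1) cells, 4000/well, treated 24 h at 37 C with compound; viability measured as CellTiter-Fluor fluorescence after 30 min in the same wells as the luciferase read.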
Assay [13] deals with Peroxisome proliferator-activated receptor gamma (Homo sapiens) (UniProt P37231). Briefly: qHTS assay to identify small molecule agonists of the peroxisome proliferator-activated receptor gamma (PPARg) signaling pathway (AID 743094; active = well fitted activation curve with a large enough effect in the signal ratio in the repeat runs, not every such curve was filed as active; the % refers to the signal ratio). Put shortly: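 Cell-based bla reporter, HEK293H background, PPARg-driven UAS. Pre-incubation 5 h, 37C, 5% CO2. Compound 17 h, 37C. Substrate 1 h RT; fluorescence.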

For assay [14] the target is unchanged. The assay can be described thus: qHTS assay to identify small molecule antagonists of the peroxisome proliferator-activated receptor gamma (PPARg) signaling pathway (AID 743191; calls by dose curve; also: series mostly up to about 63 µM; nearly all actives have a fitted effect of over 30% in size). Put shortly:
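GeneBLAzer PPARg UAS-bla HEK293H cells, 5 h post-plating, exposed to compounds 17 h at 37C. LiveBLAzer B/G FRET substrate added for 1 h at room temperature; beta-lactamase reporter read by fluorescence intensity.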

Assay [15] is described as follows: qHTS assay to identify small molecule antagonists of the peroxisome proliferator-activated receptor gamma (PPARg) signaling pathway - cell viability counter screen (AID 743194). Also: nearly all actives have a fitted effect of over 55% in size. The method in brief: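 Cytotoxicity counter screen in PPARg-bla HEK293H cells, same wells as reporter assay. Compounds plus 50 nM rosiglitazone (final) for 17 h at 37 C, then viability read by CellTiter-Glo luminescence.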

A short description of assay [16]: qHTS assay for small molecule agonists of the antioxidant response element (ARE) signaling pathway (AID 743202; active = well fitted activation curve with a large enough effect in the signal ratio in the repeat runs, not every such curve was filed as active; the % refers to the signal ratio). The method in brief:
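HepG2 ARE-bla cells; 16 h treatment at 37 C; FRET-based beta-lactamase fluorescence read after 2 h substrate incubation at room temperature.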

Assay [17] is described as follows: qHTS assay for small molecule agonists of the antioxidant response element (ARE) signaling pathway - cell viability counter screen (AID 743203; calls by dose curve; also: nearly all actives have a fitted effect of over 55% in size). The method in brief: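 Measured in the same wells as the beta-lactamase ARE reporter, this read-out is CellTiter-Glo luminescence from HepG2 ARE-bla cells given compounds for 16 hrs.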
A short description of assay [18]: qHTS assay for small molecule activators of the heat shock response signaling pathway - cell viability counter screen (AID 743209). Also: nearly all actives have a fitted effect of over 50% in size. The method in brief: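 Same-well multiplex: after 2.5 h room-temperature incubation with LiveBLAzer B/G substrate and fluorescence reading, CellTiter-Glo reagent was added to HSE-bla HeLa cells that had received compound for 5 h at 37 C; luminescence read after 30 min.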

Assay [19] in a line: qHTS assay for small molecule activators of the heat shock response signaling pathway (AID 743210; active = well fitted activation curve with a large enough effect in the signal ratio in the repeat runs, with a control signal flat, not every such curve was filed as active; the % refers to the signal ratio;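 also: HeLa cells with beta-lactamase reporter driven by heat shock elements; series mostly up to about 63 µM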). The method in brief:
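Following overnight attachment, HSE-bla HeLa cells received test compounds for 5 h at 37 C; beta-lactamase activity was then detected via FRET substrate fluorescence.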

Peroxisome proliferator-activated receptor gamma (Homo sapiens), sequence (P37231 whole entry, looked up): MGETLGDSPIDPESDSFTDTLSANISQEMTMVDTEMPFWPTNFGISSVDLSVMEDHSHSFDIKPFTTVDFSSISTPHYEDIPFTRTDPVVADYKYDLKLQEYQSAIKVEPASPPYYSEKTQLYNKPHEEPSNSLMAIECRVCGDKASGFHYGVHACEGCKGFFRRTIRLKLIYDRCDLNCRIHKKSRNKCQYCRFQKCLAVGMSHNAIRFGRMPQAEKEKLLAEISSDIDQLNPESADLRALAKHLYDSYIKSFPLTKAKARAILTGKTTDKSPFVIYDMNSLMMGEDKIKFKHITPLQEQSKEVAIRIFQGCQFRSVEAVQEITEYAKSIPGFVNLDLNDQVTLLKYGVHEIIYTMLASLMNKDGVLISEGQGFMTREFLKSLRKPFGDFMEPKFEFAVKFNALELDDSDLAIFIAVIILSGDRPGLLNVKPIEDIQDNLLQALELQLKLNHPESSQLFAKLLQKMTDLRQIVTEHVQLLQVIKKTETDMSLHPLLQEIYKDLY
Aryl hydrocarbon receptor (Homo sapiens), sequence (P35869 whole entry, looked up): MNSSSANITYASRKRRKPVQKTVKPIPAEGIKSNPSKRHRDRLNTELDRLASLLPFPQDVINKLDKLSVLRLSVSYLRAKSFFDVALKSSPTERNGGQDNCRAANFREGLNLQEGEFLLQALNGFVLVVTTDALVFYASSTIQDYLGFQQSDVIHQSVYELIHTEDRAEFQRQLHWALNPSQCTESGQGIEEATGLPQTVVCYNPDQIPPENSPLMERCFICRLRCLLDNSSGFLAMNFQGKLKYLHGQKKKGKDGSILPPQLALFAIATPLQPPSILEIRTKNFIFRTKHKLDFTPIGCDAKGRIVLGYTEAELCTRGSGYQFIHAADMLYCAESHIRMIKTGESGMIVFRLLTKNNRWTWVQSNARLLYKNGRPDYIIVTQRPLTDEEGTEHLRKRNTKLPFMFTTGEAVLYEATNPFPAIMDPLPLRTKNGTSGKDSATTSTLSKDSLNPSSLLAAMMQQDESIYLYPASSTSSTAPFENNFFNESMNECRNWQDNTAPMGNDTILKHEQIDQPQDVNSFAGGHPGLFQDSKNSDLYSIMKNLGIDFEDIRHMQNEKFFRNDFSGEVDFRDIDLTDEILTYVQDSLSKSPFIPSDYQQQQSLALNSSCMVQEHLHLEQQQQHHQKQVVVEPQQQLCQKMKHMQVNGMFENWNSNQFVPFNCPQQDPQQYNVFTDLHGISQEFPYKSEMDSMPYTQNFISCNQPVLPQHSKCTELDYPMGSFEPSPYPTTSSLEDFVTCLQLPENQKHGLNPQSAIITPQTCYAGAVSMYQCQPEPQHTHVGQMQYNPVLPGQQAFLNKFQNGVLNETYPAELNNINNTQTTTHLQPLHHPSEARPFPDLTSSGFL
Aromatase (Homo sapiens), sequence (P11511 whole entry, looked up): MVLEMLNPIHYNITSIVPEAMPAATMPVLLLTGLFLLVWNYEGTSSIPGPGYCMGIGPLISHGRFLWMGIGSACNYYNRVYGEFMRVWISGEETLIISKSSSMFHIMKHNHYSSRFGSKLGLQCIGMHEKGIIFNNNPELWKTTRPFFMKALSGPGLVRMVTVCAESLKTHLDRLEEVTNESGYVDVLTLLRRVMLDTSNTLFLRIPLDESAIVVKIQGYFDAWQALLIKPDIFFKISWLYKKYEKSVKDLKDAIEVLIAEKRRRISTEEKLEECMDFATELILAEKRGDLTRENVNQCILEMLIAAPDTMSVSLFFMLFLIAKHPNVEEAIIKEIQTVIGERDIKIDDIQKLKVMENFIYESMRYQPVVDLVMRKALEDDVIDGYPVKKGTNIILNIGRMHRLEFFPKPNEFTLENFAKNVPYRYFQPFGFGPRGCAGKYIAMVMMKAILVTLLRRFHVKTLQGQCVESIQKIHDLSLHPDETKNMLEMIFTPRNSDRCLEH
Estrogen receptor (Homo sapiens), sequence (P03372 whole entry, looked up): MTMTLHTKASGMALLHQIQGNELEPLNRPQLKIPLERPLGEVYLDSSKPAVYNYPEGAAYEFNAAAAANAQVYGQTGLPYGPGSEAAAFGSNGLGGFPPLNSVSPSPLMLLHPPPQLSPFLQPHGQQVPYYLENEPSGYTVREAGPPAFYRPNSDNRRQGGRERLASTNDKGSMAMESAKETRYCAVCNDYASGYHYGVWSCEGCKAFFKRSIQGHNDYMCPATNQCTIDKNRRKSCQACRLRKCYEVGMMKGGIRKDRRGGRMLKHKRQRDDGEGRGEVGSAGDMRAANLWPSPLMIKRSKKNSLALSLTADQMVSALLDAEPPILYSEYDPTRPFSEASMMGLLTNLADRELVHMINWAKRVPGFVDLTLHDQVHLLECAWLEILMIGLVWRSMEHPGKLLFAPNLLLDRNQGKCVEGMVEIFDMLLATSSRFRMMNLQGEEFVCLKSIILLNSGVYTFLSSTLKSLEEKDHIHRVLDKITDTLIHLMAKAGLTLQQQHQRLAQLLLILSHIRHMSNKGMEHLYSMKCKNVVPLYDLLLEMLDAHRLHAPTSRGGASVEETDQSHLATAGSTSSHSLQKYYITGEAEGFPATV

`CCCCCCCCCCCCCC(=O)OC(C)C`: the Potency entry in assay [1], in assay [2], in [4], in [6], in assay [8] and in assay [9] was “inactive” in each case. The Potency entry (with Aromatase (Homo sapiens); in assay [10]; in assay [11]; in assay [12]; in assay [13]; in [14]) was “inactive” each time. In addition, the Potency entry in assay [15], in assay [16] and in assay [17] was “inactive” in each case. For the same compound, the outcome in assay [3], in assay [5], in assay [18] and in [19] was inactive. Also, in assay [7], the Potency was 29.8 µM (active) and inactive.

Regarding `CCOC(=O)C(C)(C)Oc1ccc(Cl)cc1`, the Potency result in assay [1], in [2], in assay [4], in assay [6], in [8] and in assay [9] was “inactive” in each case. Moreover, the Potency result (in the assay with Aromatase (Homo sapiens); in assay [10]; in assay [12]; in assay [13]; in [14]; in assay [15]) was “inactive” in each case. For the same compound, the Potency entry in [16] and in [17] was “inactive” each time. Besides, the outcome in [3], in assay [5], in assay [18] and in assay [19] was inactive. The Potency in assay [7] was 26.6 µM (active) and inactive.

As for `NC(=O)N1c2ccccc2C=Cc2ccccc21`, the Potency entry in assay [1], in assay [2], in assay [4], in [6], in [7] and in assay [8] was “inactive” throughout. Further, the Potency entry (in assay [9]; with Aromatase (Homo sapiens); in assay [10]; in assay [11]; in assay [12]; in assay [13]) was “inactive” in each case. The Potency result in assay [14], in [15], in [16] and in assay [17] was “inactive” in each case. Moreover, the compound was called inactive in [3], in assay [5], in [18] and in assay [19].

In the case of `CC1=NN(c2ccccc2)C(=O)C1`, the Potency entry in [1], in assay [2], in assay [4], in assay [6], in assay [7] and in assay [8] was “inactive” throughout. The Potency result (in assay [9]; with Aromatase (Homo sapiens); in assay [10]; in assay [12]; in [13]; in assay [15]) was “inactive” each time. In addition, the Potency result in [16] and in assay [17] was “inactive” each time. Further, the call in assay [3], in assay [5], in assay [18] and in assay [19] was inactive.

For `O=C(O)CCCCC1CCSS1` (centres undefined), the Potency entry in assay [1], in assay [2], in assay [4], in assay [6], in assay [7] and in assay [8] was “inactive” throughout. In addition, the Potency entry (in assay [9]; with Aromatase (Homo sapiens); in assay [10]; in [12]; in assay [13]; in assay [14]) was “inactive” in each case. The Potency entry in assay [15] and in [17] was “inactive” each time. Also, the compound was called inactive in assay [3], in assay [5], in assay [18] and in [19].

On to `CCOCCO`, for which the Potency entry (in assay [1]; in [2]; in assay [9]; with Aromatase (Homo sapiens); in [10]; in assay [11]) was “inactive” each time. Moreover, the Potency entry in assay [12], in assay [13], in assay [14], in [15], in [16] and in assay [17] was “inactive” each time. Besides, the call in assay [3], in assay [5], in [18] and in [19] was inactive.

With `C[C@]12C=CC(=O)C=C1CC[C@@H]1[C@@H]2C(=O)C[C@@]2(C)[C@H]1CC[C@]2(O)C(=O)CO`, the Potency entry in [1], in assay [2], in [4], in [6], in [8] and in [9] was “inactive” in each case. In addition, the Potency entry (with Aromatase (Homo sapiens); in [12]; in assay [13]; in assay [14]; in assay [15]; in assay [16]) was “inactive” each time. The Potency result in assay [17] was “inactive”. Moreover, the call in assay [3], in [5], in assay [18] and in [19] was inactive. Besides, in assay [7], the Potency entry was “inactive and 54.5 µM (active)”.

The record behind these values is PubChem BioAssay (Tox21).
